# From PubChem BioAssay
# Values joined by “and” are separate entries in the source; they are usually repeats but may differ in a detail not shown here. Equal entries are not always repeated. Active and inactive are the calls of the source.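 Rule for the calls, unless noted: active = z-score of at least 1.8 in each of two replicates, scored against plate mean and spread of sample wells; inactive = the rest.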
# Experiments:
# [1] = viability loss with induced miR-34 in A549 – imaging, A549 dox-inducible miR-34, nuclei and caspase counts, primary screen (AID 1347080;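 active = compounds whose cell count with miR-34 switched on is under 0.7 times the count with it off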; note: test concentration not given here); settings: A549 miR-34 inducible, Hoechst nuclei count, 48 h
# [2] = galactose survival enhancers in mitochondrial complex I cybrids – cell-based, galactose medium, ATP luminescence, primary screen (AID 1645843); settings: complex I mutant cybrid cells, 72 h, stronger effect = higher value;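 note: positive z means more ATP and so rescue of galactose-driven cybrid death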
# [3] = stronger effect = lower value, cell number ratio, induced over uninduced
# [4] = measured here: relative caspase fold change +Dox/-Dox
# [5] = measured here: total cells with miR-34 induction, stronger effect = lower value
# [6] = measured here: total cells without miR-34 induction
Structure (SMILES),"fold change [1, 3]","fold change [1, 4]","cell count [1, 5]","cell count [1, 6]",z-score [2]
CN1CCc2cc(Cl)c(O)cc2C(c2ccccc2)C1 (stereo not given),0.944 (inactive),0.98,8780,9300,0.39 (inactive)
COc1cc(CC(CO)C(CO)Cc2ccc(O)c(OC)c2)ccc1O (stereo not given),1.4 (inactive),0.831,8290,5940,0.405 (inactive)
O=c1c(OC2OC(CO)C(O)C(O)C2O)c(-c2ccc(O)c(O)c2)oc2cc(O)cc(O)c12 (stereo not given),0.911 (inactive) and 0.974 (inactive),0.962 and 2.15,4950 and 10100,5430 and 10300,-1.74 (inactive) and 0.575 (inactive)
CN1C(=O)CCC1c1cccnc1 (stereo not given),0.988 (inactive),2.52,9830,9950,0.965 (inactive)
CCC(=O)O[C@]1(C(=O)SCF)C(C)CC2C3CC(F)C4=CC(=O)C=C[C@]4(C)[C@@]3(F)C(O)C[C@@]21C (stereo not given in full),0.897 (inactive),1.65,6980,7780,1.79 (inactive)
C=CCc1ccccc1OCC(O)CN[C@]1(C)CCC[C@H](C(C)(C)NC(=O)CBr)C1 (stereo not given in full),0.814 (inactive),1.93,70,86,-1.52 (inactive)
COC(=O)C[C@](O)(CCCC(C)(C)O)C(=O)OC1C(OC)=C[C@]23CCCN2CCc2cc4c(cc2C13)OCO4 (stereo not given in full),0.85 (inactive),0.957,1590,1870,-1.86 (inactive)
CCCCC(=O)N(Cc1ccc(-c2ccccc2-c2nn[nH]n2)cc1)C(C(=O)O)C(C)C (stereo not given),0.925 (inactive),1.23,9560,10300,1.69 (inactive)
CN(C)CCC=C1c2ccccc2COc2ccccc21,0.942 (inactive),2.06,8300,8810,-0.535 (inactive)
O=c1cnn(C2OC(CO)C(O)C2O)c(=O)[nH]1 (stereo not given),1.77 (inactive),0.641,1880,1060,-0.74 (inactive)
CC=C1C2C=C(C)C[C@]1(N)c1ccc(=O)[nH]c1C2,0.883 (inactive),1.22,10100,11400,0.9 (inactive)
CC[C@]1(O)CC2CN(CCc3c([nH]c4ccccc34)[C@@](C(=O)OC)(c3cc4c(cc3OC)N(C)C3[C@@](O)(C(N)=O)C(O)[C@]5(CC)C=CCN6CC[C@]43C65)C2)C1 (stereo not given in full),0.722 (inactive),1.09,1070,1480,-1.19 (inactive)
NC(C(=O)NC1C(=O)N2C(C(=O)O)=C(Cl)CSC12)c1ccccc1 (stereo not given),1.39 (inactive),0.686,9470,6800,0.295 (inactive)
C[C@]12CCC3c4ccc(O)cc4CCC3C1CCC2O (stereo not given in full),1.11 (inactive),1.15,6850,6160,0.465 (inactive)
CC1(C)SC2C(N=CN3CCCCCC3)C(=O)N2C1C(=O)O (stereo not given),0.941 (inactive),1.42,9640,10200,0.33 (inactive)
COC1OC2O[C@@]3(C)CCC4C(C)CCC(C1C)[C@@]24OO3 (stereo not given in full),0.961 (inactive),0.771,9270,9650,-0.035 (inactive)
Nc1nc(Cl)nc2c1ncn2C1OC(CO)C(O)C1O (stereo not given),1.26 (inactive),0.688,2120,1680,-0.02 (inactive)
C[C@]12CC(O)C3C(CCC4=CC(=O)CC[C@@]43C)C1CCC2C(=O)CO (stereo not given in full),0.859 (inactive),2.3,7080,8240,0.21 (inactive)
CC#C[C@]1(O)CCC2C3CCC4=CC(=O)CCC4=C3C(c3ccc(N(C)C)cc3)C[C@@]21C (stereo not given in full),0.84 (inactive),0.861,5600,6670,-0.035 (inactive)
[Cl-].[Cl][Pt].[NH2-].[NH2-].c1ccncc1,0.987 (inactive),0.925,9550,9680,-1 (inactive)
C#C[C@]1(O)CCC2C3C(C)CC4=C(CCC(=O)C4)C3CC[C@@]21C (stereo not given in full),0.909 (inactive),1.5,8730,9600,-0.655 (inactive)
COCc1c(C(C)C)nc(C(C)C)c(C=CC(O)CC(O)CC(=O)O)c1-c1ccc(F)cc1 (stereo not given),1.06 (inactive),2.76,1210,1140,-1.86 (inactive)
COc1cc(C=Cc2ccc(O)cc2)cc(OC)c1,0.943 (inactive),1.26,6760,7170,-1.52 (inactive)
